The record followed here is publication PMC7862700, “An all-to-all approach to the identification of sequence-specific readers for epigenetic DNA modifications on cytosine”.

Experiment in all cases: DAPPL (digital affinity profiling via proximity ligation, sequencing); 10 mM Tris-HCl pH 7.5, 50 mM NaCl, 1 mM DTT, 4% glycerol, room temperature, 30 min; GST-TFs on glutathione beads, 16-mer random dsDNA library, 0.1% formaldehyde crosslink after washing; high values mean tight binding
Assay [1] has as its target T1, FEV (Homo sapiens, UniProt Q99581 1-238).
T1 sequence: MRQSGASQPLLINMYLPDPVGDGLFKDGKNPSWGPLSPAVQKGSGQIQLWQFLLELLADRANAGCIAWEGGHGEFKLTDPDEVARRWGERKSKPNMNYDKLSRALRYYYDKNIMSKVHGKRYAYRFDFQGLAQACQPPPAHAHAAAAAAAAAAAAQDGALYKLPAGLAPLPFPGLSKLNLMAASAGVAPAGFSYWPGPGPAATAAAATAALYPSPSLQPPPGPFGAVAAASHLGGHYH
To be noted: protein: recombinant; tags: N-terminal GST; dsDNA, one strand shown. Put shortly:
(§1)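 Human transcription factors fused to GST were expressed in yeast, captured on glutathione beads, given DNA barcodes and pooled with a GST-only negative control. Pools were incubated with 200 nmole of a 16-mer random double-stranded DNA library in Tris/NaCl/DTT/glycerol buffer at room temperature for 30 min. They were then washed, crosslinked with 0.1% formaldehyde, proximity-ligated (BsaI/T4 ligase, 1 h, 37 °C), PCR-amplified and sequenced on an Illumina NextSeq500. Binding signal is each 6-mer's read frequency for a factor divided by its frequency for the GST control.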

Assay [2] addresses ETV5 (Homo sapiens, UniProt P41161 1-510). To be noted: protein: recombinant; tags: N-terminal GST; dsDNA, one strand shown. Put shortly:
as §1

Assay [3] addresses HSF1 (Homo sapiens, UniProt Q00613 1-529). To be noted: protein: recombinant; tags: N-terminal GST; chain copies: 3; dsDNA, one strand shown. A digest of the protocol: as §1
Assay [4] addresses T2, SPIC (Homo sapiens, UniProt Q8N5J4 1-248).
T2 sequence: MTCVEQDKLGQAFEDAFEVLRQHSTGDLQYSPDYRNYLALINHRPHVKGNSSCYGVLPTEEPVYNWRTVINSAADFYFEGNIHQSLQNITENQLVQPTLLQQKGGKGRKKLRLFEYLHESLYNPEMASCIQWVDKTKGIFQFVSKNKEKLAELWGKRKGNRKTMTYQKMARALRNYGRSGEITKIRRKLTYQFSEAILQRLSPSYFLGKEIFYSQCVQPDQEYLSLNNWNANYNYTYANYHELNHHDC
To be noted: protein: recombinant; tags: N-terminal GST; dsDNA, one strand shown. A digest of the protocol: as §1

Assay [5] concerns the target ELF4 (Homo sapiens, UniProt Q99607 1-663). Particulars: protein: recombinant; tags: N-terminal GST; dsDNA, one strand shown. A digest of the protocol:
as §1

The target of assay [6] is T3, ELK4 (Homo sapiens, UniProt P28324-2 1-405).
T3 sequence: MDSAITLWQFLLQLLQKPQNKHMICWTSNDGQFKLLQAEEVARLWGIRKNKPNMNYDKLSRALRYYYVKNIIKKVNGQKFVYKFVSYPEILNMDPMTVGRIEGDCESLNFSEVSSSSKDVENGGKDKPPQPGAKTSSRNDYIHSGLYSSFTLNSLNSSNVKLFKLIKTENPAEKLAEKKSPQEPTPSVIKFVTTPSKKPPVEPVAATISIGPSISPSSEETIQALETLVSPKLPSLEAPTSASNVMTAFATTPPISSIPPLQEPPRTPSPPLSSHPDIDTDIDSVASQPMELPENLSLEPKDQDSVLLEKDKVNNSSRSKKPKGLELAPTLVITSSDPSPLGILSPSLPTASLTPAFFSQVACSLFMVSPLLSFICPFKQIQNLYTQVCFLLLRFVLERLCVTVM
Particulars: protein: recombinant; tags: N-terminal GST; dsDNA, one strand shown. A digest of the protocol: as §1

Assay [7] addresses T4, ETV2 (Homo sapiens, UniProt O00321 1-342).
T4 sequence: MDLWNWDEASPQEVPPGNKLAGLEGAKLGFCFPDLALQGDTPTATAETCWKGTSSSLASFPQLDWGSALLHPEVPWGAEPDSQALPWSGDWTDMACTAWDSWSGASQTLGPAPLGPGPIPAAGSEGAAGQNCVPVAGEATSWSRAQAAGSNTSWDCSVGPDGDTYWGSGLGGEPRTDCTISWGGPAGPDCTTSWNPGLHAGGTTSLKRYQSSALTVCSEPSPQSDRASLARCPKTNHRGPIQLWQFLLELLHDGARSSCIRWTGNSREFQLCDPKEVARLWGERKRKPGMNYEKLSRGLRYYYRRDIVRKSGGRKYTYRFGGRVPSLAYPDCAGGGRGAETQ
Particulars: protein: recombinant; tags: N-terminal GST; dsDNA, one strand shown. Put shortly: as §1

Assay [8] has as its target T5, ELF3 (Homo sapiens, UniProt P78545 1-371).
T5 sequence: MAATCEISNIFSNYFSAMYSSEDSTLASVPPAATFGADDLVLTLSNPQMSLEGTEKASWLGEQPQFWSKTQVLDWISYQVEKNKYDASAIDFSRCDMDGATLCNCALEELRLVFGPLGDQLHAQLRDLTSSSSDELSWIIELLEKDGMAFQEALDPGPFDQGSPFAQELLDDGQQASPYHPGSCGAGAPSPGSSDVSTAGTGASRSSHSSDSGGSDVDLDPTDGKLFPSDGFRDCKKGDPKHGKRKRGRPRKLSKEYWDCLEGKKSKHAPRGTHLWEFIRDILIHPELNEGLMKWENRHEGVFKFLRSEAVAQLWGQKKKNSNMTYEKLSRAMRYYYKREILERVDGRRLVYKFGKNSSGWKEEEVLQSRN
To be noted: protein: recombinant; tags: N-terminal GST; dsDNA, one strand shown. A digest of the protocol: as §1

Assay [9] concerns the target CRX (Homo sapiens, UniProt O43186 1-299). Particulars: protein: recombinant; tags: N-terminal GST; dsDNA, one strand shown. Put shortly: as §1
The target of assay [10] is ETV1 (Homo sapiens, UniProt P50549 1-477). Particulars: protein: recombinant; tags: N-terminal GST; dsDNA, one strand shown. A digest of the protocol: as §1
Assay [11] concerns the target T6, ERF (Homo sapiens, UniProt P50548 1-548).
T6 sequence: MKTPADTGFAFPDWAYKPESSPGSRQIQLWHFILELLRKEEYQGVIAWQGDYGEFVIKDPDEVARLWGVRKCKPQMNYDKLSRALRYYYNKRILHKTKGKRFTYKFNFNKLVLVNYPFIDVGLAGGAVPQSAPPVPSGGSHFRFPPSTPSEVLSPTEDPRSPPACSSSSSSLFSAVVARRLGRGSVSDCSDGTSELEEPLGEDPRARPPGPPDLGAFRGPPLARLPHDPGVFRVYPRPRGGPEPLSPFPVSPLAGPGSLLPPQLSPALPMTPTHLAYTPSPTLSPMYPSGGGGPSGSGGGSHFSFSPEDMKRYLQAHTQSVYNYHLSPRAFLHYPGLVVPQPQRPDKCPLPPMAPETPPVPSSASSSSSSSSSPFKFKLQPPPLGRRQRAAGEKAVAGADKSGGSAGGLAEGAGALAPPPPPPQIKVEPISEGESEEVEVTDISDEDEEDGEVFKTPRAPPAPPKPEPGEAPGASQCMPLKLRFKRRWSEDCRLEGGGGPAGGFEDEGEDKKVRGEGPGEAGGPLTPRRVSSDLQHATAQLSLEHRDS
Particulars: protein: recombinant; tags: N-terminal GST; dsDNA, one strand shown. A digest of the protocol:
as §1

For assay [12], the target named is T7, ETV3L (Homo sapiens, UniProt Q6ZN32 1-361).
T7 sequence: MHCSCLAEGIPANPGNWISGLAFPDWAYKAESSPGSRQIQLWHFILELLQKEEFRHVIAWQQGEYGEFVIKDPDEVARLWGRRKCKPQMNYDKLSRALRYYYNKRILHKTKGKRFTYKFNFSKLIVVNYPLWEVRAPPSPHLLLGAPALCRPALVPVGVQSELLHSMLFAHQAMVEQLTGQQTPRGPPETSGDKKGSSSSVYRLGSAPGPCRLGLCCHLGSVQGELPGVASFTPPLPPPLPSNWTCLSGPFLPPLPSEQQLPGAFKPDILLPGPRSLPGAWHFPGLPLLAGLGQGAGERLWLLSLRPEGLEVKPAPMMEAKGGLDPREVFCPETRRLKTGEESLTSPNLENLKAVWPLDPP
To be noted: protein: recombinant; tags: N-terminal GST; dsDNA, one strand shown. Put shortly: as §1

Assay [13] deals with T8, ETS2 (Homo sapiens, UniProt P15036 1-469).
T8 sequence: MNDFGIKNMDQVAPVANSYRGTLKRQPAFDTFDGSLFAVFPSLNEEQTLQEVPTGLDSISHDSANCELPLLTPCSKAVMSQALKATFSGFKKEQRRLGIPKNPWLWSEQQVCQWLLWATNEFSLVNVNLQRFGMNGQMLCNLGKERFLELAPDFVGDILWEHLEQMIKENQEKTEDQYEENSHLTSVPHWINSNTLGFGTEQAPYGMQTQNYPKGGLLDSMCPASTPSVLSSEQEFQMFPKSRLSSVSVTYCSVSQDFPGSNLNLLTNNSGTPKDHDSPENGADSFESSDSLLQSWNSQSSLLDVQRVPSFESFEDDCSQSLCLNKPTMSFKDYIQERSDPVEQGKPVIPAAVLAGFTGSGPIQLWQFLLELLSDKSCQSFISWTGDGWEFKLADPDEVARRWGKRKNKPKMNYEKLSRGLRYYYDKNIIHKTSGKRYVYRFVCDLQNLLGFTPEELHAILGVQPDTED
Particulars: protein: recombinant; tags: N-terminal GST; dsDNA, one strand shown. Put shortly: as §1

In assay [14] the target is T9, SPDEF (Homo sapiens, UniProt O95238 1-335).
T9 sequence: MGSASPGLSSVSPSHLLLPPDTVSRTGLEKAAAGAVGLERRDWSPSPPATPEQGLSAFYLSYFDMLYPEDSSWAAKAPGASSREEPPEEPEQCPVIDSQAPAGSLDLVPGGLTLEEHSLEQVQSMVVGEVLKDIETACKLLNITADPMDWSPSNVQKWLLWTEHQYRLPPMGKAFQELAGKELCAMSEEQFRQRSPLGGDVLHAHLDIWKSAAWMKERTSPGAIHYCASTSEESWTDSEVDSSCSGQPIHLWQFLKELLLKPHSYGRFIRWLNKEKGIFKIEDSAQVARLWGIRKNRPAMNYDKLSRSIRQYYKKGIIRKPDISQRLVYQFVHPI
To be noted: protein: recombinant; tags: N-terminal GST; dsDNA, one strand shown. Put shortly: as §1

The target of assay [15] is T10, ETV7 (Homo sapiens, UniProt Q9Y603 1-341).
T10 sequence: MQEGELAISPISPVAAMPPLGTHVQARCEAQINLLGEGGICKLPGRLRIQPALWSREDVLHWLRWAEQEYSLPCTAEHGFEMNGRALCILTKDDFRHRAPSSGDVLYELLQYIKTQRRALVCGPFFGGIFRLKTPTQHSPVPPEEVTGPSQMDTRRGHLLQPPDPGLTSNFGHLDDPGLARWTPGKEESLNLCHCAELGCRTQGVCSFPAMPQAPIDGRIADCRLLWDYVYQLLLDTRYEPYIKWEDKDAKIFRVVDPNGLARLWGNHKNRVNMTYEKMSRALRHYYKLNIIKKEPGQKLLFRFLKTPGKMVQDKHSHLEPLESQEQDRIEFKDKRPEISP
To be noted: protein: recombinant; tags: N-terminal GST; dsDNA, one strand shown. Put shortly:
as §1

For assay [16], the target named is T11, ELF5 (Homo sapiens, UniProt Q9UKW6-2 1-255).
T11 sequence: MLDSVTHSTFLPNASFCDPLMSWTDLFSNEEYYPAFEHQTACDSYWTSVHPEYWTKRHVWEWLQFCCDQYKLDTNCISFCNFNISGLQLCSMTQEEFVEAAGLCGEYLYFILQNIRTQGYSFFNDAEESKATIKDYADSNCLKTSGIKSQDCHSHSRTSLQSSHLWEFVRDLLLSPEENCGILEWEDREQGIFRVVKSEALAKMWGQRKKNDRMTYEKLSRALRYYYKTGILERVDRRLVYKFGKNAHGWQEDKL
Particulars: protein: recombinant; tags: N-terminal GST; dsDNA, one strand shown. A digest of the protocol: as §1

The target in assay [17] is T12, ETV3 (Homo sapiens, UniProt P41162-2 1-143).
T12 sequence: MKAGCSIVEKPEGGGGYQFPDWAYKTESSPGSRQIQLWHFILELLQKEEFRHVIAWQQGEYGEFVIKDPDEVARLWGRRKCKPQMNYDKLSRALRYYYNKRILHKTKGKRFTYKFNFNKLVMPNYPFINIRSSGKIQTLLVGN
To be noted: protein: recombinant; tags: N-terminal GST; dsDNA, one strand shown. A digest of the protocol: as §1

The target of assay [18] is ETV6 (Homo sapiens, UniProt P41212 1-452). Particulars: protein: recombinant; tags: N-terminal GST; dsDNA, one strand shown. A digest of the protocol: as §1
Chain of ETV6 (P41212 whole entry): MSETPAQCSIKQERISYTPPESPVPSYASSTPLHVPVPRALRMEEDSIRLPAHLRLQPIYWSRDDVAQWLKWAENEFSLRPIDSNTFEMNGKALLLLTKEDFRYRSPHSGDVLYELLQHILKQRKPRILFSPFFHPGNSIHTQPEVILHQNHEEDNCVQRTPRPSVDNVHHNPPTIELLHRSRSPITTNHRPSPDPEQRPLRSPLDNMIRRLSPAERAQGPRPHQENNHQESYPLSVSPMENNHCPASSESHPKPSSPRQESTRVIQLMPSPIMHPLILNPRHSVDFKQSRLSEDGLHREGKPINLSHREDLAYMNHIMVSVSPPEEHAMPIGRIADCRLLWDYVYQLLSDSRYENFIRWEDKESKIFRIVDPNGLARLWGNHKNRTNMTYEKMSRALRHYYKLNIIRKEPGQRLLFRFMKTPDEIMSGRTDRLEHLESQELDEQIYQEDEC

Chain of ELF4 (Q99607 whole entry): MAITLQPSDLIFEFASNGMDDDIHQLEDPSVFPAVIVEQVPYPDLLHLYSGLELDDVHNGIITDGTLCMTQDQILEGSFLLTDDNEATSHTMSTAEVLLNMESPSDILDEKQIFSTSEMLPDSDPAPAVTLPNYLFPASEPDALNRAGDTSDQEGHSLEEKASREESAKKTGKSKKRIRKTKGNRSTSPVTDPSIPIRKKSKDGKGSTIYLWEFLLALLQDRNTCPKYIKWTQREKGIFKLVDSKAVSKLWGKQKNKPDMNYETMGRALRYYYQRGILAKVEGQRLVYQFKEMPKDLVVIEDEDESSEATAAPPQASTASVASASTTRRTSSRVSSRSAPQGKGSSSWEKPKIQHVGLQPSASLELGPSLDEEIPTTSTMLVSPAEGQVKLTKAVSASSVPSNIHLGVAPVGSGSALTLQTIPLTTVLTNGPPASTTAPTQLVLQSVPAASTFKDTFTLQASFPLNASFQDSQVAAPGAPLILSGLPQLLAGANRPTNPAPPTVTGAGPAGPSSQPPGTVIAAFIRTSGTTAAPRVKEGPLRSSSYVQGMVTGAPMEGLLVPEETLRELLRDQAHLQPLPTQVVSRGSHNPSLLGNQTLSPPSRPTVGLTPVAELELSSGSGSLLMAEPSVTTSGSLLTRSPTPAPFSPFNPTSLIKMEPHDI
Chain of HSF1 (Q00613 whole entry): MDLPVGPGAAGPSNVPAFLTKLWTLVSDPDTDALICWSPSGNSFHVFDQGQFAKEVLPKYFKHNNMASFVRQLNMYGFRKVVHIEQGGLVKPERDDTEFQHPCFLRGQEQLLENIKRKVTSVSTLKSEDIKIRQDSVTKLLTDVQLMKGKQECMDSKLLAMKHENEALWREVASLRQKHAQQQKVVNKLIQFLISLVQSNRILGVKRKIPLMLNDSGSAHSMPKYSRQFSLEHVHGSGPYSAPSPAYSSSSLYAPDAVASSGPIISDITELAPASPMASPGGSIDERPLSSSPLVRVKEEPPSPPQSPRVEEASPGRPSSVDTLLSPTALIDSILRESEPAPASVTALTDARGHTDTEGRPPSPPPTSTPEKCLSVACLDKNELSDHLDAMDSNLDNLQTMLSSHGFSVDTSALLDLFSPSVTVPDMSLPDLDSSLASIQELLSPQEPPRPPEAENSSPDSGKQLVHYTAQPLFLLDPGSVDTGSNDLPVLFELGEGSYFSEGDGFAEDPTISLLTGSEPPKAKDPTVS
Chain of CRX (O43186 whole entry): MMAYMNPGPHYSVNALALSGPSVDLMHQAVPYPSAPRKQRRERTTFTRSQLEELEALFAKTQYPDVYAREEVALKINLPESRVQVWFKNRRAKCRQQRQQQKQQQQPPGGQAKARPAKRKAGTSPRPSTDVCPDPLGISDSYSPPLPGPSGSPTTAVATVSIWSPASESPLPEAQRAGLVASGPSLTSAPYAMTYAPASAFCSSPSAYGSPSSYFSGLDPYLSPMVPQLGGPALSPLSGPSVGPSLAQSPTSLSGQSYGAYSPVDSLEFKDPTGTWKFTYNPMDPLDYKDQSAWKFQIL
Chain of ETV5 (P41161 whole entry): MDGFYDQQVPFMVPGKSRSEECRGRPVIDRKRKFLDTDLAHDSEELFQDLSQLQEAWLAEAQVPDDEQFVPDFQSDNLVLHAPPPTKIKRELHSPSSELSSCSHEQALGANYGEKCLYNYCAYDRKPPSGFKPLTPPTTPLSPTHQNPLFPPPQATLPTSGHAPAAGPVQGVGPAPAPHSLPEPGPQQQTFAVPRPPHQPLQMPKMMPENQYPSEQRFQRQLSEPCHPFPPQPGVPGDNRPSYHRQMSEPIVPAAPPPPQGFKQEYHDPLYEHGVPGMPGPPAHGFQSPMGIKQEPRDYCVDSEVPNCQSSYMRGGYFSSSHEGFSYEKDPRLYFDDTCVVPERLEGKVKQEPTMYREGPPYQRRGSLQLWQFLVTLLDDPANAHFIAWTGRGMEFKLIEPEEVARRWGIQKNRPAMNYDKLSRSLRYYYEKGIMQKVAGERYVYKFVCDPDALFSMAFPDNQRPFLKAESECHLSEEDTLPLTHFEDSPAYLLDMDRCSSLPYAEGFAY
Chain of ETV1 (P50549 whole entry): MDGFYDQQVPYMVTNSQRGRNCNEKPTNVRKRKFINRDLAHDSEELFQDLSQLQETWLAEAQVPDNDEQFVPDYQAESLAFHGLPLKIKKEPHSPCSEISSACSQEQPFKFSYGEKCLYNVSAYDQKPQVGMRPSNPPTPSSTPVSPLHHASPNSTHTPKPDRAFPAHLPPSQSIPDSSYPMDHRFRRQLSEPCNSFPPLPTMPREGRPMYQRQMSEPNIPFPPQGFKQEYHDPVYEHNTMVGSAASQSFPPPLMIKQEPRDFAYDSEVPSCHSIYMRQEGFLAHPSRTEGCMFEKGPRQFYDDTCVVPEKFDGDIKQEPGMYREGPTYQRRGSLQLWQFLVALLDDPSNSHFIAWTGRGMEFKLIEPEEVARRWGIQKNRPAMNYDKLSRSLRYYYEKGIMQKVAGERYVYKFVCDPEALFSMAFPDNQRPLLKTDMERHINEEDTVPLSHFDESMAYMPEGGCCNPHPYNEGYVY

Take TTGAAT: the binding signal is 1.03 fold enrichment (6-mer frequency, TF over GST control) in [1]; 1.07 fold enrichment (6-mer frequency, TF over GST control) in assay [2]; 1.09 fold enrichment (6-mer frequency, TF over GST control) in assay [3]; 1.16 fold enrichment (6-mer frequency, TF over GST control) in [4]; 1.12 fold enrichment (6-mer frequency, TF over GST control) in assay [5]; 1.05 fold enrichment (6-mer frequency, TF over GST control) in assay [6]. In addition, the binding signal in [7] is 1.04 fold enrichment (6-mer frequency, TF over GST control); in assay [8], 1.1 fold enrichment (6-mer frequency, TF over GST control); in assay [9] it was 1.17 fold enrichment (6-mer frequency, TF over GST control); in assay [10], 1.11 fold enrichment (6-mer frequency, TF over GST control); in [11], 1.05 fold enrichment (6-mer frequency, TF over GST control); in assay [12], 1.01 fold enrichment (6-mer frequency, TF over GST control). Moreover, the binding signal in [13] is 1.06 fold enrichment (6-mer frequency, TF over GST control); in assay [14], 1.17 fold enrichment (6-mer frequency, TF over GST control); in assay [15], 1.09 fold enrichment (6-mer frequency, TF over GST control); in assay [16], 1.09 fold enrichment (6-mer frequency, TF over GST control); in assay [17], 1.02 fold enrichment (6-mer frequency, TF over GST control); in [18], 1.03 fold enrichment (6-mer frequency, TF over GST control).
